Experimental data reported in PubChem BioAssay AID504834 (National Center for Advancing Translational Sciences (NCATS), 2011).
“And” between values parts separate entries of the source, which are not always exact repeats. Equal entries are not always repeated. About 22,000 (6.9%) of roughly 320,000 compounds were called active. Where a call stands in place of a potency, no number is given. Inconclusive results (about 27%) are left out. Calls follow the shape of the dose curve; as a rule, active = well fitted inhibition curve with a large enough effect; inconclusive = small, poorly fitted or top-dose-only effect, or another doubt; inactive = no such curve, though single readings can be large or run the other way. Only a selection was taken, and actives are over-represented in it overall.

Assay: Primary qHTS for delayed death inhibitors of the malarial parasite plastid, 96 hour incubation
Conditions: P. falciparum luciferase reporter growth; series mostly up to 28.7 µM
Description: The goal of this screen is to discover new antimalarial compounds that act by inhibiting the development of the apicoplast in the malarial parasite Plasmodium falciparum. The biochemical processes that make this organelle essential for erythrocytic stage parasites are not well understood. However, antibiotics such as azithromycin and tetracycline, which target the apicoplast translational machinery, have a potent antimalarial effect.
We have developed a cell-based assay that measures parasite growth based on the expression of an integrated copy of a firefly luciferase reporter. To detect small molecules that cause this "delayed death" phenotype, erythrocytes infected with the luciferase-expressing parasites were incubated with compounds for either one or two generations, corresponding to 48 and 96 hours, respectively. Compounds that inhibit parasite growth in the second generation, but not the first, should be enriched in antimalarials that target the apicoplast. Growth inhibition is detected by a decrease in luciferase activity.
Assay Provider: David Fidock and Eric Ekland, Columbia University
Keywords: NIH Roadmap, MLPCN, MLI, MLSMR, qHTS, NCGC, qHTS, malaria, luciferase, viability
Four microliters of infected erythrocytes (2% hematocrit, 0.05% parasitemia final concentration) in culture medium were dispensed and the plates incubated for 96 hours at 37 C in 5% CO2. Two microliters of luciferase detection reagent was added and luminescence was detected by a ViewLux (PerkinElmer) reader.
Potency is read from the fitted curve at half-maximal effect.

| SMILES | Potency | activity change, negative = inhibition |
| --- | --- | --- |
| C[C@@]12C(=O)N(c3cccc(Br)c3)C(=O)N1[C@H](c1ccc(Cl)cc1)[C@@H]1C(=O)N(C3CCCCC3)C(=O)[C@@H]12 | 16.5 µM (active) | – |
| COc1ccc2[nH]c3c(=O)n(Cc4ccco4)cnc3c2c1 | – | 6.11% [at 5.75 µM] (inactive) |
| Cc1cccc(NC(=O)c2cccc(C(=O)Nc3cccc(C)c3C)n2)c1C | inactive | – |
| CCNC(=O)Nc1ccc(S(=O)(=O)Nc2cnc(C)nc2C)cc1 | inactive | – |
| CSC1=N/C(=C\C=C\c2cccs2)C(=O)S1 | 5.22 µM (active) | – |
| COC(=O)c1ccc(NS(=O)(=O)c2cc3c4c(c2)C(C)C(=O)N4CCC3)cc1 (stereo unspecified) | inactive | – |
| COc1cc(C(=O)NCC(=O)N2CC=C(c3ccccc3)CC2)cc(OC)c1OC | inactive | – |
| CCCCc1nc2cc(C(=O)NCCc3cnn(C)c3)ccc2o1 | 7.38 µM (active) | – |
| COc1ccc(C(=O)N2CCCN(C)CC2)c(OC)c1 | inactive | – |
| CCOC(=O)c1cn(CC)c2cc(F)c(F)cc2c1=O | inactive | – |
| O=C(Nc1ccc(CN2CCOCC2)cc1)c1cc(Cl)ccc1Cl | inactive | – |
| Cc1cccc(C)c1NC(=O)CS(=O)CC(=O)N1CCN(c2ccccc2)CC1 (stereo unspecified) | inactive | – |
| COc1ccccc1-n1c(-c2cc(-c3ccco3)[nH]n2)n[nH]c1=S | inactive | – |
| Cc1ccc(Oc2nc3ccccc3n3c(C)nnc23)cc1 | inactive | – |
| CCN1C(=O)[C@H]2[C@@H](c3ccc(-c4ccc(F)cc4)cc3)N[C@@](Cc3ccccc3)(C(=O)OC)[C@H]2C1=O | 5.86 µM (active) | – |
| Cc1ccccc1CNC(=O)CCC(=O)N1Cc2ccccc2Oc2ncccc21 | 11.7 µM (active) | – |
| COCC1CCN(C(=O)c2ccc3oc(Cc4ccccc4)nc3c2)C1 (stereo unspecified) | inactive | – |
| COc1ccc(-c2nc(CCNC(=O)c3ccc(Br)o3)cs2)cc1 | 8.28 µM (active) | – |
| O=S(=O)(NCCc1ccc(F)cc1)c1cccc2cccnc12 | inactive | – |
| NC(N)=N/N=C/c1ccc(Cl)c([N+](=O)[O-])c1 | 11.7 µM (active) | – |
| COc1ccc(C(=O)N2CCC(C(=O)Nc3ccc(C)cc3)CC2)cc1 | inactive | – |
| Cc1ccc(C(CNC(=O)Nc2ccccc2)N2CCN(C)CC2)cc1 (stereo unspecified) | inactive | – |

| SMILES | Potency | activity change, negative = inhibition |
| --- | --- | --- |
| O=C(/C=C/c1ccc2c(c1)OCO2)NCc1ccc(F)cc1 | inactive | – |
| O=c1[nH]n(-c2cccc(Cl)c2)c2ncccc12 | inactive | – |
| CCSc1nnc(SCC(=O)NNC(=O)c2ccccc2F)s1 | inactive | – |
| NC(=O)c1sc2nc3c(c(-c4ccccc4)c2c1N)CCC3 | inactive | – |
| CCOc1ccc(S(=O)(=O)NCCSc2ccccc2)cc1 | inactive | – |
| COc1cccc(NC(=O)CN(C)C(=O)CSC(=S)N2CCCC2)c1 | inactive | – |
| CC(=O)c1cccc(NC(=O)c2cc(C)nn2-c2ccccc2)c1 | inactive | – |
| COc1cc(OC)c(C(=O)NCc2ccc3c(c2)OCO3)cc1OC | 13.1 µM (active) | – |
| Brc1ccccc1C1Nc2cccc3cccc(c23)N1 | inactive | – |
| Cn1c2c(c(=O)n(C)c1=O)[C@@H]1c3c(ccc4ccccc34)OC[C@@H]1CO2 | inactive | – |
| Cc1cc(=O)oc2cc(OC(C)C(=O)NCCc3ccc(S(N)(=O)=O)cc3)ccc12 (stereo unspecified) | inactive | – |
| O=C(NCc1ccncc1)c1cccc(NS(=O)(=O)c2ccc(F)c(F)c2)c1 | inactive | – |
| COc1ccc(C2Nc3ccccc3C(=O)N2Cc2ccccc2)cc1Cn1nnc2ccccc21 (stereo unspecified) | 3.29 µM (active) | – |
| CC1=CC(C)(C)N(C(=O)CSc2nnc(-c3ccccc3)o2)c2ccc(C)cc21 | 13.1 µM (active) | – |
| CC1CN(S(=O)(=O)c2cccc(C(F)(F)F)c2)CN1C(=O)N1CCOCC1 (stereo unspecified) | inactive | – |
| Cc1occc(=O)c1OCc1c(Cl)cccc1Cl | inactive | – |
| Cc1cccc(N(C(=O)c2csnn2)C(C(=O)NCc2ccccc2)c2ccncc2)c1 (stereo unspecified) | inactive | – |
| COc1ccc(CCNC(=O)CCc2cn(C)c3ccccc23)c(OC)c1 | inactive | – |
| CN(C)C(=O)N=NC(=O)N(C)C | inactive | – |
| CC(=O)c1c(C)[nH]c(C(=O)CN2C(=O)NC(C)(C)C2=O)c1C | inactive | – |
| O=C(Nc1ccccc1-c1nc2ccccc2[nH]c1=O)c1cccs1 | inactive | – |
| CCOc1cccc(SCc2noc(C(=O)NC(C)C)c2C(=O)O)c1 | inactive | – |

| SMILES | Potency | activity change, negative = inhibition |
| --- | --- | --- |
| Cc1cccc(OCCC(=O)Nc2ccccc2C(N)=O)c1 | inactive | – |
| N#Cc1ccccc1S(=O)(=O)N1CCN(Cc2c(O)ccc3ccccc23)CC1 | inactive | – |
| COc1ccc(CN2CCN(Cc3ccc(OC)c(OC)c3OC)CC2)cc1 | inactive | – |
| Cc1ccc2[nH]cc(CCNC(=O)C3CCCCC3)c2c1 | inactive | – |
| NC(=O)COc1ccccc1C(=O)NC12CC3CC(CC(C3)C1)C2 | inactive | – |
| CCOC(=O)N1CCC(c2cc(=O)n(-c3ccccc3)[nH]2)CC1 | inactive | – |
| Cc1ccc2nc(/C(C#N)=C\c3ccc(OC(=O)c4cccs4)cc3)[nH]c2c1 | 9.28 µM (active) | – |
| Cc1ccc(NC(=O)c2cnc(SCC(=O)NCC3CCCO3)n(C)c2=O)cc1 (stereo unspecified) | inactive | – |
| C/C(=N\NC(=O)c1ccccc1F)c1ccccn1 | inactive | – |
| NC(=O)c1oc2ccccc2c1NC(=O)CS(=O)(=O)c1ccccc1 | inactive | – |
| CS(=O)(=O)c1ccc(C(=O)OCC(=O)NNC(=O)COc2ccc(Cl)cc2)cc1 | inactive | – |
| N#Cc1nc(Cc2cccc3ccccc23)oc1NCc1ccc2c(c1)OCO2 | 14.7 µM (active) | – |
| CCCCN(CCCC)CCC(O)c1cc2c(Cl)cc(Cl)cc2c2cc(C(F)(F)F)ccc12 (stereo unspecified) | 2.6 nM (active) and 2.9 nM (active) | – |
| CN(C(=O)c1ccccn1)c1nnc(-c2ccccn2)s1 | inactive | – |
| C=CCC1(CC=C)CCCN1C(=O)CC1C(=O)NCCN1Cc1ccccc1OC (stereo unspecified) | 10.4 µM (active) | – |
| CCOc1ccccc1Nc1ccc2nonc2c1[N+](=O)[O-] | inactive | – |
| Cc1ccc(CN2CC(C(=O)N3CCN(S(=O)(=O)c4ccccc4)CC3)CC2=O)cc1 (stereo unspecified) | inactive | – |
| CCc1nn(CC(=O)N2CCN(c3cc(C)ccc3C)CC2)c(=O)c2cc3occc3n12 | inactive | – |
| Cc1nc2sccn2c(=O)c1S(=O)(=O)NCCc1ccccc1 | inactive | – |
| Nc1c(Cl)cc(S(N)(=O)=O)cc1S(N)(=O)=O | inactive | – |
| Cc1cccc(C)c1N1C(=O)CN(Cc2ccccc2)C1=S | inactive | – |
| O=C(Nc1ccc(Br)cc1)C1CCC(=O)N1Cc1ccccc1Cl (stereo unspecified) | 10.4 µM (active) | – |
